# From PubChem
# Pf Dd2 inh: inhibitors of Plasmodium falciparum Dd2 growth; P. falciparum Dd2 growth, SYBR Green, 72 h; stronger effect = lower value; activity change, % at 10 µM; actives 2.3% (n = 94,000); in the data active = activity change below about -80%; inconclusive = no clear call, values can overlap the other calls
# C diff growth: C. difficile growth inhibition. Clostridium difficile clinical isolate growth, OD600, 24 h; stronger effect = lower value. growth activity, negative = inhibition, % at 16 µg/mL (by protocol). actives 0.25% (n = 86,000). AID 1259249;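 active = mean growth activity at or below -80% and every replicate also at or below -80%; inconclusive = mean at or below -80% but some replicate above -80%; inactive = mean growth activity above -80%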;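 note: 0% = DMSO wells and -100% = levofloxacin 16 µg/mL wells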
# T cruzi growth: inhibitors of T. cruzi proliferation; T. cruzi beta-gal in NIH3T3, GalScreen luminescence, 90 h; actives 5.9% (n = 77,000); inhibition, % at 8.34 µM; AID 624255;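 active = mean inhibition above about 93%, with at least 55% of replicates each passing it, limit read from the data, passing the limit was not always enough; inconclusive = only one of those two conditions holds; inactive = neither condition holds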
# Numbers without * were called inactive; ? = inconclusive; / = no result shown. Hits are enriched below; roughly 6.8% of the tested compounds scored in any of these assays.
SMILES,Pf Dd2 inh,C diff growth,T cruzi growth
COc1cccc(-c2ccc3c(c2)O[C@@H](CN(C)Cc2ccncc2)[C@@H](C)CN([C@@H](C)CO)S3(=O)=O)c1,-65,1,/
CC(C)NC(=O)Nc1ccc2c(c1)C(=O)N([C@@H](C)CO)C[C@@H](C)[C@@H](CN(C)C)OCCCC[C@@H](C)O2,22,-3,23
C[C@H](CO)N1C[C@H](C)[C@@H](CN(C)Cc2ccc3c(c2)OCO3)Oc2ccc(NC(=O)Nc3ccccc3)cc2CC1=O,-83*,11,60
C[C@H](CO)N1C[C@H](C)[C@H](CN(C)Cc2ccc(C(F)(F)F)cc2)OCCCC[C@H](C)Oc2ccc(NC(=O)Nc3cccc4ccccc34)cc2C1=O,26,23,126
C[C@H](CO)N1C[C@H](C)[C@@H](CN(C)C(=O)Nc2cc(F)ccc2F)Oc2cc(-c3cccc(C#N)c3)ccc2S1(=O)=O,-36,/,/
C[C@@H]1CN([C@@H](C)CO)C(=O)c2cc(NC(=O)Nc3ccccc3)ccc2O[C@@H]1CN(C)Cc1ccc(C(=O)Nc2ccccc2N)cc1,-83*,1,48
C/C=C/c1ccc2c(c1)O[C@@H](CN(C)C(C)=O)[C@@H](C)CN([C@H](C)CO)S2(=O)=O,-13,0,/
Cc1ccc(S(=O)(=O)N[C@H]2C=C[C@@H](CC(=O)NCCCN(C)C)O[C@H]2CO)cc1,3,1,-15
CO[C@@H]1CN(C)C(=O)c2ccc(NS(=O)(=O)CC(F)(F)F)cc2OC[C@H](C)N(C)C[C@H]1C,0,-8,17
O=C(Nc1ccc2c(c1)[C@@H]1C[C@@H](CC(=O)N3CCc4ccccc4C3)O[C@@H](CO)[C@@H]1O2)Nc1ccccc1F,-60,3,/
Cc1noc(C)c1S(=O)(=O)N(C)C[C@H]1OCCCC[C@@H](C)Oc2ccc(NC(=O)Nc3ccc4c(c3)OCO4)cc2C(=O)N([C@@H](C)CO)C[C@@H]1C,-86*,-7,82
C[C@@H]1CCCCO[C@@H](CN(C)S(=O)(=O)c2cccs2)[C@@H](C)CN([C@@H](C)CO)C(=O)c2cc(NC(=O)Nc3ccc(C(F)(F)F)cc3)ccc2O1,-87*,5,84
C[C@@H]1CN([C@@H](C)CO)C(=O)c2cc(NC(=O)Cc3ccccc3)ccc2O[C@@H](C)CCCCO[C@@H]1CN(C)C(=O)CCCN(C)C,35,1,/
COc1ccc(S(=O)(=O)Nc2ccc3c(c2)CC(=O)N([C@@H](C)CO)C[C@@H](C)[C@@H](CN(C)C(=O)Nc2ccc(F)cc2)O3)cc1,14,2,9
C[C@H](CO)N1C[C@H](C)[C@@H](CN(C)Cc2ccc(C(=O)Nc3ccccc3N)cc2)Oc2ccc(NS(=O)(=O)c3ccccc3)cc2CC1=O,-83*,7,62
CC(C)C#Cc1ccc2c(c1)O[C@H](CN(C)C(=O)Cc1ccccn1)[C@@H](C)CN([C@H](C)CO)S2(=O)=O,-37,6,48
C[C@@H]1CN([C@H](C)CO)S(=O)(=O)c2ccc(C#CC3CCCCC3)cc2O[C@@H]1CN(C)C,-81*,17,51
C[C@H](CO)N1C[C@H](C)[C@@H](CN(C)C(=O)NC2CCCCC2)OCCCC[C@H](C)Oc2ccc(NS(=O)(=O)c3cn(C)cn3)cc2C1=O,35,1,67
CC(=O)N(C)C[C@@H]1Oc2cc(C#Cc3cccnc3)ccc2S(=O)(=O)N([C@@H](C)CO)C[C@@H]1C,9,-2,39
C[C@@H]1CN([C@H](C)CO)C(=O)c2cc(NC(=O)Nc3ccc(C(F)(F)F)cc3)ccc2O[C@@H](C)CCCCO[C@@H]1CN(C)C(=O)c1ccccc1,-68,4,72
COc1ccc2c3c([nH]c2c1)[C@H](CO)N(C(=O)Nc1ccc(F)cc1)CC31CCN(S(=O)(=O)c2ccccc2)CC1,-88*,9,/
C[C@@H]1CN([C@H](C)CO)C(=O)c2cccc(NC(=O)NC3CCCCC3)c2O[C@@H]1CN(C)Cc1ccc(C(=O)Nc2ccccc2N)cc1,-84*,/,77
C[C@H](CO)N1C[C@H](C)[C@@H](CN(C)Cc2ccccc2C(F)(F)F)OCc2ccccc2-c2ccccc2C1=O,-27,20,/
C[C@H](CO)N1C[C@H](C)[C@H](CN(C)Cc2ccc(Cl)c(Cl)c2)Oc2ccc(NC(=O)Cc3cn(C)c4ccccc34)cc2CC1=O,-73,-3,92
CO[C@H](CN(C)S(=O)(=O)c1ccc(Cl)cc1)[C@H](C)CN(Cc1ccccc1Cl)[C@@H](C)CO,-25,/,77
SMILES,Pf Dd2 inh,C diff growth,T cruzi growth
C[C@@H]1CN([C@@H](C)CO)C(=O)c2cc(NC(=O)C3CCCCC3)ccc2O[C@@H](C)CCCCO[C@@H]1CN(C)C(=O)Nc1ccc2c(c1)OCO2,-83*,0,44
COc1ccc(NC(=O)Nc2ccc3c(c2)C(=O)N([C@H](C)CO)C[C@@H](C)[C@H](CN(C)S(=O)(=O)c2c(C)noc2C)OCCCC[C@@H](C)O3)cc1,-81*,18,80
C[C@H]1CCCCO[C@@H](CN(C)Cc2ccc(C(F)(F)F)cc2)[C@@H](C)CN([C@@H](C)CO)C(=O)c2cc(NC(=O)Nc3ccc4c(c3)OCO4)ccc2O1,-54,/,88
CCS(=O)(=O)NCC[C@H]1CC[C@H](NC(=O)Cc2ccccn2)[C@H](CO)O1,27,/,-2
CC(C)NC(=O)Nc1ccc2c(c1)C(=O)N([C@H](C)CO)C[C@@H](C)[C@@H](CN(C)S(=O)(=O)c1ccccc1)OCCCC[C@H](C)O2,-9,-6,94
CCCN(C)C[C@@H]1OCCCC[C@H](C)Oc2ccc(NS(=O)(=O)c3ccc(C)cc3)cc2C(=O)N([C@@H](C)CO)C[C@H]1C,-94*,13,62
O=C(C[C@@H]1CC[C@@H](NC(=O)C2CCC2)[C@@H](CO)O1)NCCCN1CCOCC1,18,-3,/
N#C[C@@H]1[C@@H](c2ccc(-c3cccc(F)c3)cc2)[C@@H](CO)N1C(=O)NC1CCCC1,-20,-1,91
CS(=O)(=O)N1[C@H](C#N)[C@H](c2ccccc2-c2ccccc2)[C@H]1CO,-94*,-10,/
Cc1ccc(-c2ccc([C@H]3[C@H]4CN(S(=O)(=O)c5cccc(C)c5)CCCCN4[C@H]3CO)cc2)cc1,-2,-6,86
COc1ccc(S(=O)(=O)Nc2ccc3c(c2)C(=O)N([C@H](C)CO)C[C@@H](C)[C@H](CN(C)Cc2ccc(Cl)c(Cl)c2)OCCCC[C@H](C)O3)cc1,-84*,/,12
O=C(C[C@@H]1CC[C@H](NC(=O)C2CCC2)[C@H](CO)O1)NC1CCCCC1,/,0,/
COc1ccc2c3c(n(C)c2c1)[C@H](CO)N(C(=O)Nc1ccc(F)cc1)CC31CCN(S(=O)(=O)c2cccs2)CC1,-86*,-1,/
CCS(=O)(=O)N1[C@@H](CO)[C@H](c2ccccc2)C12CN(C(=O)C1CCCC1)C2,9,-1,/
C[C@@H]1CCCCO[C@@H](CN(C)C(=O)Nc2ccc3c(c2)OCO3)[C@@H](C)CN([C@H](C)CO)C(=O)c2cc(NC(=O)Nc3cccc4ccccc34)ccc2O1,16,-3,21
CCCNC(=O)N[C@@H]1CC[C@@H](CCNS(=O)(=O)c2cccc(F)c2)O[C@H]1CO,-12,/,-52
CCCN(C)C[C@@H]1OCCCC[C@@H](C)Oc2ccc(NS(=O)(=O)c3ccc(C)cc3)cc2C(=O)N([C@@H](C)CO)C[C@@H]1C,-63,14,52
C[C@@H]1CN([C@@H](C)CO)C(=O)c2cccc(NC(=O)c3ccc(-c4nccs4)cc3)c2O[C@H]1CN(C)Cc1ccc(C(=O)Nc2ccccc2N)cc1,-93*,1,82
